Sampled rows, rich in hits. Any-hit rate of the full collection: about 2.1%.
TDP-43 yeast inh: TDP-43 toxicity inhibition in yeast | TDP-43 expressing yeast growth rescue, BacTiter-Glo, 24 h | Potency, µM (series often up to 46.1 µM), without a hit: at the top dose growth rescue (activation), actives largely listed as activators | 410,000 tested, 1.8% active; further: % of control where 0% means no effect; nearly all actives have a fitted effect of over 50% in size
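Yeast cells expressing TDP-43 under galactose induction are exposed to compounds for 24 hr at 30 deg C. BacTiter-Glo luminescence measures growth, so protective compounds score as activators.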
FUS suppressor: rescues growth of FUS-expressing yeast; Potency, µM (doses to about 76.6 µM), usual class: activators; 390,000 tested, 0.24% active; S. cerevisiae FUS-expressing, growth rescue, OD600, 24 h;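 further: plate controls were DMSO vehicle for no effect and reference control for full effect; nearly all actives have a fitted effect of over 55% in size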
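Yeast FUS proteinopathy model; galactose-induced FUS (2%), starting OD 0.005. Cpds in dilution series, 24hr, 30C, 99% humidity. Abs 600 nm growth. Pos ctrl CP55940 (top 92uM final); neg ctrl DMSO.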
aSyn rescue: alpha-synuclein toxicity inhibition in yeast | Yeast expressing alpha-synuclein, growth rescue, BacTiter-Glo, 24 h | Potency, µM (doses to about 46.1 µM), for inactives: at the highest dose growth rescue (activation), actives largely listed as activators | 370,000 tested, 0.14% active | AID 652106; further: % of control where 0% means no effect; nearly all actives have a fitted effect of over 65% in size
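Screening used galactose-induced yeast with toxic alpha-synuclein levels, exposed to compound for 24 hr at 30 deg C. Cell growth, read with BacTiter-Glo luminescence, gave the measured signal.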
Abeta rescue: restores growth of yeast expressing A-beta42 peptide. yeast expressing A-beta42, growth rescue, OD600, 48 h; response scale: 0% DMSO, 100% iron-clioquinol control. Potency, µM (top dose mostly 46.1 µM), most hits filed as activators. 410,000 tested, 0.063% active; further: nearly all actives have a fitted effect of over 55% in size
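Growth rescue measured by 600 nm absorbance after 48 h yeast culture at 30 C with compound. Values normalized between DMSO and an equimolar ferric chloride plus clioquinol control.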
Starred values were filed as active, the others as inactive; i = inactive; ? = inconclusive; . = no result shown; [ ] = remark or other dose. The call rests on the fitted dose curve; in most records, active means well fitted curve in the direction sought with a large enough effect; inconclusive means small, poorly fitted or top-dose-only effect, or another doubt; inactive means no such curve, though single readings can be large; an effect the other way counts as inactive or inconclusive. Potency means the concentration at half of the fitted maximal effect.

SMILES	TDP-43 yeast inh	FUS suppressor	aSyn rescue	Abeta rescue
Cc1ccc(Nc2c3c(nc4nncn24)CCC3)cc1	16µM*	i	.	i
CCOC(=O)c1c(CN2CCOCC2)n(-c2ccccc2)c2cc(Br)c(OC)cc12	16µM*	i	-2%	i
COc1ccc(OC)c(NC(=O)CSc2ccc(-c3ccco3)nn2)c1	20µM*	i	-7%	i
Cn1cnc([N+](=O)[O-])c1S(=O)(=O)c1cccc(Cl)c1	13µM*	i	4%	i
CCOC(=O)/C=C(\C)Sc1cc(O)c2ccccc2c1O	-94%	i	-66%	i
C[C@H](CO)N1C[C@H](C)[C@@H](CN(C)S(=O)(=O)c2ccc(F)cc2)Oc2c(NC(=O)NC3CCCCC3)cccc2C1=O	8%	i	7%	i
CCOC(=O)[C@]12CCCC=C1N(CCC1=CCCCC1)C(=O)[C@H](CC(=O)NCCc1ccccc1OC)C2	20µM*	i	6%	i
Cc1ccc(CNC(=O)c2sc3nc(-c4ccc(F)cc4)ccc3c2N)cc1	8%	25µM*	.	i
Cc1ccn2c(=O)nc(SCC(=O)Nc3cccc4ccccc34)nc2c1	-2%	22µM*	15%	i
Cc1ccc(C)c(NC(=O)C(OC(=O)c2cnc(C)cn2)c2ccccc2)c1 (configuration not stated)	23%	i	4%	i
C[C@@H]1CCN(C2CC2)S(=O)(=O)c2c(cccc2N2CCC[C@H]2CO)O1	.	i	.	.
O=C(Nc1ccc(F)cc1Cl)C1CCCN1S(=O)(=O)c1cccc2cccnc12 (configuration not stated)	.	i	.	.
CCCCCNC1=CC(=O)CC(c2ccccc2)C1 (configuration not stated)	-8%	i	0%	i
Cc1ccc(C)c(S(=O)(=O)N(C(=O)c2ccncc2)c2ccc(OC(=O)c3ccncc3)cc2)c1	3%	i	?	i
CC(=O)SC1CC2=CC(=O)CC[C@]2(C)C2CC[C@@]3(C)C(CC[C@@]34CCC(=O)O4)C12 (some centres not stated)	.	.	11%	.
O=C(OCCF)N1CCN(/[N+]([O-])=N/Oc2ccc([N+](=O)[O-])cc2[N+](=O)[O-])CC1	.	.	-49%	.
O=C(c1ccc(F)cc1)C1CCN(C(=S)Nc2ccc(F)cc2)CC1	22µM*	i	12%	?
O=C(NC(=S)NCc1ccccc1)c1ccccc1F	?	i	.	i
CCOC(=O)c1cccc(C2=CC(=O)C[C@H](c3ccc(OC)c(OC)c3)C2)c1	22µM*	?	1%	i
COc1cc(N2C(=O)c3ccccc3C2=O)c(Cl)cc1C(=O)OCC(=O)NCc1ccco1	13%	16µM*	-7%	i
O=C(NCCc1ccccc1)C1C(=O)Nc2ccccc2C(=O)N1C1CCCCC1 (configuration not stated)	?	i	13µM*	i
N#Cc1ccc(/C=C2\CC3(OC(=O)c4ccc(F)cc4)CCCN2C3)cc1 (configuration not stated)	.	i	.	.
Cc1onc(-c2ccccc2Cl)c1C(=O)Oc1cccc2cccnc12	18µM*	i	11%	i
Cc1nn(C)c2c1c(C(F)(F)F)cc(=O)n2CC(=O)N1CCN(c2ccccc2F)CC1	22µM*	?	.	i
CCCC(=O)Nc1nc(-c2ccc3c(c2)OCCO3)cs1	10µM*	i	-19%	i
SMILES	TDP-43 yeast inh	FUS suppressor	aSyn rescue	Abeta rescue
Cc1nnc(-c2cccc(Br)c2)c2cn(-c3ccccc3Cl)nc12	10µM*	i	10%	i
COc1ccccc1NC(=S)N1CCN(c2cccc(C)c2C)CC1	18µM*	i	0%	?
COc1ccc(-c2nc(C)c(CCNC(=O)c3cc(OC)c(OC)c(OC)c3)s2)cc1OC	5%	i	3%	i
CCCCC1Cc2[nH][nH]c(=O)c2C(c2ccc(Cl)cc2)O1 (configuration not stated)	11µM*	?	-5%	i
CC1=Nc2cc(C(=O)N3CCCC3)ccc2Sc2c(C)ccc(C)c21	13%	?	?	.
Cc1ccc(CCNS(=O)(=O)c2ccc3c(c2)CC(C)N3C(=O)C2CCC2)cc1 (configuration not stated)	?	i	.	i
COc1cc(-c2coc3c(C(=O)NCc4ccc(N(C)C)cc4)cccc23)ccc1O	0%	?	25%	i
CCOc1ccc(Oc2c(Cl)cnn(Cc3cccc4ccccc34)c2=O)cc1	.	i	.	.
COc1ccc(C(=O)Nc2nnc(SCc3cc(=O)n4cc(Cl)ccc4n3)s2)cc1	23%	i	.	i
O=C1C2C(c3ccccc3)C=CC(c3ccccc3)C2C(=O)N1CCO (configuration not stated)	-2%	i	23%	i
Clc1ccc(-c2csc3ncnc(Cl)c23)cc1	0%	i	-7%	i
CCCCn1c(N)c(-c2nc3ccccc3s2)c2c([N+](=O)[O-])nn(C)c(=O)c21	-20%	40µM*	0%	i
CC12CC3CC(C)(C1)CC(Nc1nc(N4CCOCC4)nc4ccccc14)(C3)C2	20µM*	i	9%	i
CC(C)COc1ccc(N)cc1OCC(C)C	11µM*	?	-2%	i
COc1ccccc1Cc1c(C2CCCCC2)nc2ccc(Br)cn12	13µM*	i	-2%	i
O=C(Cn1nnc(-c2ccccc2F)n1)Nc1ccc(Cl)cc1	.	i	.	.
Cc1cccc(C(=O)NC(=S)NNC(=O)Cc2ccccc2)c1	-71%	?	-21%	i
O=C1NCCc2c1[nH]c1c(Cl)ccc(Cl)c21	10µM*	i	14%	i
CC(=O)NC1CCCCN(Cc2cccc(F)c2)C1=O (configuration not stated)	.	i	.	.
O=C(CCC1N=C2c3ccccc3N=C(SCC(=O)Nc3ccc(F)cc3)N2C1=O)NCc1cccs1 (configuration not stated)	35µM*	?	.	i
O=c1[nH]c(-c2ccco2)nc2sc3c(c12)CCCC3	18µM*	.	-7%	i
CCc1cc(-c2onc(C)c2-c2cscn2)c(O)cc1OC	18µM*	i	?	i
COc1cccc2c1C(=O)c1c(O)c3c(c(O)c1C2=O)C[C@@](O)(C(=O)CO)C[C@@H]3O[C@H]1C[C@H](N)[C@H](O)[C@H](C)O1	?	i	4.5µM*	i
CC(=O)N1CCc2c(sc3c2c(=O)n(-c2ccccc2)c(=O)n3Cc2ccccc2Cl)C1	9%	.	0%	i
O=[N+]([O-])c1nn(-c2ccc3c(c2)OCCO3)n(O)c1=Nc1ccc(Cl)cc1	14%	i	-18%	i
SMILES	TDP-43 yeast inh	FUS suppressor	aSyn rescue	Abeta rescue
CN(c1ccccc1)S(=O)(=O)c1ccc(NC(=S)NC(=O)C2CC2)cc1	18µM*	i	1%	i
C=CCn1c(NC(=O)c2ccccc2)nc2ccccc21	18µM*	i	2%	i
COc1ccc(Cl)cc1-c1cc(C(=O)NCc2cccs2)[nH]n1	11µM*	i	7%	i
O=C(CSc1ncccn1)NCc1ccc(F)cc1	16µM*	i	-1%	i
COC(=O)C1CN(Cc2ccc(C)cc2)CCS(=O)(=O)N1Cc1cn(Cc2ccc(OC)cc2)nn1 (configuration not stated)	.	i	.	.
CCOc1cc(C=NN=C2c3ccccc3-c3ccccc32)ccc1O	14µM*	.	22%	i
N#Cc1ccc(NC(=S)/N=C(\N)c2ccccc2)cc1	11µM*	i	-21%	?
COCCCN1C(=O)[C@H](CC(=O)N2CCN(C(=O)C3CC3)CC2)[C@]2(C(=O)OC)CCCCC=C12	.	i	.	.

High-throughput results: PubChem BioAssay, National Center for Advancing Translational Sciences (NCATS)
